Source: publication PMC7862700, “An all-to-all approach to the identification of sequence-specific readers for epigenetic DNA modifications on cytosine”

Columns and labels:
Test in all cases: DAPPL (digital affinity profiling via proximity ligation, sequencing); 10 mM Tris-HCl pH 7.5, 50 mM NaCl, 1 mM DTT, 4% glycerol, room temperature, 30 min; GST-TFs on glutathione beads, 16-mer random dsDNA library, 0.1% formaldehyde crosslink after washing; high values mean tight binding
Details in all cases: protein: recombinant; tags: N-terminal GST; dsDNA, one strand shown
[1] = molecular target: T1, FLI1 (Homo sapiens, UniProt Q01543 1-452)
T1 sequence: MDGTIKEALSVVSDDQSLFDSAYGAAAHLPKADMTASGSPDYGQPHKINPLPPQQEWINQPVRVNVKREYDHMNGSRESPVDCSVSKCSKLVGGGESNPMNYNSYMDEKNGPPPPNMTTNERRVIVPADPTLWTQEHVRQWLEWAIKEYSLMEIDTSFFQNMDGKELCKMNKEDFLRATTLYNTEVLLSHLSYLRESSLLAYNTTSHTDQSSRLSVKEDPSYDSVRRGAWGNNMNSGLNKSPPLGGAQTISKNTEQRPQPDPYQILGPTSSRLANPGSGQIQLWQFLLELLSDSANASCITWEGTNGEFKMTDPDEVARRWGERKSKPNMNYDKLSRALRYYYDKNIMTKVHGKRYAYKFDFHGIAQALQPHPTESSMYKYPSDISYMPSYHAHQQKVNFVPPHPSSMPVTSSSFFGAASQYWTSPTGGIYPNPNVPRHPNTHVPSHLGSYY
Method in brief: (§1)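 Binding signal is defined as a hexamer's read frequency for one factor over its frequency for the tag-only sample. To obtain reads, GST-fused human transcription factors were expressed in yeast, captured on glutathione beads, barcoded with DNA and pooled with that sample. Pools met 200 nmole of a 16-mer random double-stranded DNA library in Tris/NaCl/DTT/glycerol buffer for 30 min at room temperature before washing, 0.1% formaldehyde crosslinking, proximity ligation (BsaI/T4 ligase, 1 h, 37 °C), PCR and Illumina NextSeq500 sequencing.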

[2] = molecular target: T2, ELK1 (Homo sapiens, UniProt P19419 1-428)
T2 sequence: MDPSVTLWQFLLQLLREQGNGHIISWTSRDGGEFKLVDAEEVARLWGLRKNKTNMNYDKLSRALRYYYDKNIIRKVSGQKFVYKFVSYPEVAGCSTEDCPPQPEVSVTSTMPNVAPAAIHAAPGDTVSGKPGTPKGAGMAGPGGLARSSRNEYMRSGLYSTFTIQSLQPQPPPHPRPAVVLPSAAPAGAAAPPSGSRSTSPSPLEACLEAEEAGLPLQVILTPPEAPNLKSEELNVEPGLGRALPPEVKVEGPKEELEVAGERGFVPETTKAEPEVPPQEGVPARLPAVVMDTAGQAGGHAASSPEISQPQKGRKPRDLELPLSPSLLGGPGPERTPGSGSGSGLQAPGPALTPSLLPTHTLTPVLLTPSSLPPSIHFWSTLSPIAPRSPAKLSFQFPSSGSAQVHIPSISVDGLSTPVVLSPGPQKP
Method in brief: as §1

[3] = molecular target: T3, GABPA (Homo sapiens, UniProt Q06546 1-454)
T3 sequence: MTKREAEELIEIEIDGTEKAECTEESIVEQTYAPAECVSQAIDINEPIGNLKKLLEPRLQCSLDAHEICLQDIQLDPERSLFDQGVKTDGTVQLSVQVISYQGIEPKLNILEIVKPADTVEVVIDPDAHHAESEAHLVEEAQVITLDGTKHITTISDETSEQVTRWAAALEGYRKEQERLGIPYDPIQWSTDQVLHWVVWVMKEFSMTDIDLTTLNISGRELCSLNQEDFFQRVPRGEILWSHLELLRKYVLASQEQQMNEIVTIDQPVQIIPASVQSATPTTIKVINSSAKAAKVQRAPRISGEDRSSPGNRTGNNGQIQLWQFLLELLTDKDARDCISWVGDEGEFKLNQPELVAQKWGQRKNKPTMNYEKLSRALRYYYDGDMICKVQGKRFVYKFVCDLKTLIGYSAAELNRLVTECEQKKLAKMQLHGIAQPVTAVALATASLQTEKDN
Method in brief: as §1

[4] = molecular target: T4, ERG (Homo sapiens, UniProt P11308 1-479)
T4 sequence: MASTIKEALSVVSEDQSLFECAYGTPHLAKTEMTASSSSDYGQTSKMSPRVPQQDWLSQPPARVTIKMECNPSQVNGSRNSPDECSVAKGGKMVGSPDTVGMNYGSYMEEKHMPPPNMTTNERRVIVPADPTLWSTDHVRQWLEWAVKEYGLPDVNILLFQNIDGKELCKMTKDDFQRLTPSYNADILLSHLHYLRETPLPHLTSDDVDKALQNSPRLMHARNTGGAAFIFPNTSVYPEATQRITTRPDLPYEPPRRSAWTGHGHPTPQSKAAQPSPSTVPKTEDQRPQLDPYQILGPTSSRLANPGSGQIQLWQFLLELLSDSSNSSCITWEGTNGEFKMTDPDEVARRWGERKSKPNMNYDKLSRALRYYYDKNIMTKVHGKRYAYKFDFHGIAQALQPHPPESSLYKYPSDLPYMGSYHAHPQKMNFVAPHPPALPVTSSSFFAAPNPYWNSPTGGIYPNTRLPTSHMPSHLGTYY
Method in brief: as §1

[5] = molecular target: ELF1 (Homo sapiens, UniProt P32519 1-619)
Method in brief: as §1

[6] = molecular target: T5, EHF (Homo sapiens, UniProt Q9NZC4 1-300)
T5 sequence: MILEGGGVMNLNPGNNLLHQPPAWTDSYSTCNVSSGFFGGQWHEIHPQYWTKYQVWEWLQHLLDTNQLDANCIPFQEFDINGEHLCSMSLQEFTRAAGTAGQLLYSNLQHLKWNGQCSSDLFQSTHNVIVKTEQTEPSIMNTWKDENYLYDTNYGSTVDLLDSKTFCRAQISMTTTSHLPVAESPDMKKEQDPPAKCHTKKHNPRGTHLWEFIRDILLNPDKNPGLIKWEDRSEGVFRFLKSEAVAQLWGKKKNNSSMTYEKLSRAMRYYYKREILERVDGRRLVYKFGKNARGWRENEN
Method in brief: as §1

[7] = molecular target: SPIB (Homo sapiens, UniProt Q01892 1-262)
Method in brief: as §1

[8] = molecular target: T6, ELK3 (Homo sapiens, UniProt P41970 1-407)
T6 sequence: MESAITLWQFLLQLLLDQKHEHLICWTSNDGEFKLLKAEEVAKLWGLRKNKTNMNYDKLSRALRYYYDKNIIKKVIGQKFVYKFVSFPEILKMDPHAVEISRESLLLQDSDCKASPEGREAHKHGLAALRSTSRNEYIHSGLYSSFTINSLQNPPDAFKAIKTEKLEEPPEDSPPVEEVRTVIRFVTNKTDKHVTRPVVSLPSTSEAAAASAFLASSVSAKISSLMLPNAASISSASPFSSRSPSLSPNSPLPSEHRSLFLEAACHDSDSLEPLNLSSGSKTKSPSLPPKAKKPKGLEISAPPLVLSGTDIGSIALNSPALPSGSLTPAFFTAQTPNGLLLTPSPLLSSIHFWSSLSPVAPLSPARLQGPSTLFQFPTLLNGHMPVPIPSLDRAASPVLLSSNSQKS
Method in brief: as §1

[9] = molecular target: T7, FEV (Homo sapiens, UniProt Q99581 1-238)
T7 sequence: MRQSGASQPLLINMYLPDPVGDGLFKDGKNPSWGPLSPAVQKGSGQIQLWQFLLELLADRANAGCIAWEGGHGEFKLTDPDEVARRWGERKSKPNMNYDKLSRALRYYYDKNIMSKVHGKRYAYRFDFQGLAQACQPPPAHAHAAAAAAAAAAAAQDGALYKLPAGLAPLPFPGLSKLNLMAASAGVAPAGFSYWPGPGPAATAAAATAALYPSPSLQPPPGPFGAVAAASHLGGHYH
Method in brief: as §1

[10] = molecular target: ETV5 (Homo sapiens, UniProt P41161 1-510)
Method in brief: as §1

[11] = molecular target: T8, SPIC (Homo sapiens, UniProt Q8N5J4 1-248)
T8 sequence: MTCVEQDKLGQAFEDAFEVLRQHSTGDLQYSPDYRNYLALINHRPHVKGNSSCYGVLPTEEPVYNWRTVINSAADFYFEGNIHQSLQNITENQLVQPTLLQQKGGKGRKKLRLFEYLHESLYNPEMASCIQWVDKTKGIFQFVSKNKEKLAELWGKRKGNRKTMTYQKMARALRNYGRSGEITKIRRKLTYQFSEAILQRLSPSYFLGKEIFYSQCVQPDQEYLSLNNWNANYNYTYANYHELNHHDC
Method in brief: as §1

[12] = molecular target: ELF4 (Homo sapiens, UniProt Q99607 1-663)
Method in brief: as §1

[13] = molecular target: T9, ELK4 (Homo sapiens, UniProt P28324-2 1-405)
T9 sequence: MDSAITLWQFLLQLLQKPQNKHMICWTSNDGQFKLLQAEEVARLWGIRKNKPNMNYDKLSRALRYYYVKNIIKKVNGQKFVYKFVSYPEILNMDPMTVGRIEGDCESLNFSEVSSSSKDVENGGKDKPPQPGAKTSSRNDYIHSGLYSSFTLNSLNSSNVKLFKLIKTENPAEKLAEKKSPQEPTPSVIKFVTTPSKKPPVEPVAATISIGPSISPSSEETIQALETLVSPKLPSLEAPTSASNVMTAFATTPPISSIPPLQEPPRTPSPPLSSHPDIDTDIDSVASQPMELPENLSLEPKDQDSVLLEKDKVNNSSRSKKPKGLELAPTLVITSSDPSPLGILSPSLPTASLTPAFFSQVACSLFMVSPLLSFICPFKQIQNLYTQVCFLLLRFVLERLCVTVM
Method in brief: as §1

[14] = molecular target: T10, ETV2 (Homo sapiens, UniProt O00321 1-342)
T10 sequence: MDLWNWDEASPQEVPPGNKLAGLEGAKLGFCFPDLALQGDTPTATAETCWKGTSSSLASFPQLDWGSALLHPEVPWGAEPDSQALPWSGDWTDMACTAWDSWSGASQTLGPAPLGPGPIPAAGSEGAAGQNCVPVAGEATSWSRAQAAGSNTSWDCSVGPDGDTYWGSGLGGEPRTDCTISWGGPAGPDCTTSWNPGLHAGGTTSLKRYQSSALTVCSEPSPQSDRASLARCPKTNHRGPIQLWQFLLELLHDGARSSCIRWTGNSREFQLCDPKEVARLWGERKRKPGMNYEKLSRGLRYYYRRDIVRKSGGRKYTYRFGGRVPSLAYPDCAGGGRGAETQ
Method in brief: as §1

[15] = molecular target: ETV1 (Homo sapiens, UniProt P50549 1-477)
Method in brief: as §1

[16] = molecular target: SPI1 (Homo sapiens, UniProt P17947 1-270)
Method in brief: as §1

[17] = molecular target: T11, ELF3 (Homo sapiens, UniProt P78545 1-371)
T11 sequence: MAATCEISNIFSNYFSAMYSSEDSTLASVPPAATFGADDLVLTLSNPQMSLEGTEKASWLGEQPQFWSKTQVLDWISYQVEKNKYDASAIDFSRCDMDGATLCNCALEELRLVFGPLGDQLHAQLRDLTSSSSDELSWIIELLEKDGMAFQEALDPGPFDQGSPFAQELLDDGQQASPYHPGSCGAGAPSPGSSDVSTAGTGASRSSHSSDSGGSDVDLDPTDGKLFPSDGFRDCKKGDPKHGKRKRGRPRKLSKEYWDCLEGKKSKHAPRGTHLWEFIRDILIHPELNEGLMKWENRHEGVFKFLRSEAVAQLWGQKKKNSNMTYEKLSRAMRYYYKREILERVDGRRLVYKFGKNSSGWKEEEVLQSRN
Method in brief: as §1

ELF1, sequence (P32519 whole entry): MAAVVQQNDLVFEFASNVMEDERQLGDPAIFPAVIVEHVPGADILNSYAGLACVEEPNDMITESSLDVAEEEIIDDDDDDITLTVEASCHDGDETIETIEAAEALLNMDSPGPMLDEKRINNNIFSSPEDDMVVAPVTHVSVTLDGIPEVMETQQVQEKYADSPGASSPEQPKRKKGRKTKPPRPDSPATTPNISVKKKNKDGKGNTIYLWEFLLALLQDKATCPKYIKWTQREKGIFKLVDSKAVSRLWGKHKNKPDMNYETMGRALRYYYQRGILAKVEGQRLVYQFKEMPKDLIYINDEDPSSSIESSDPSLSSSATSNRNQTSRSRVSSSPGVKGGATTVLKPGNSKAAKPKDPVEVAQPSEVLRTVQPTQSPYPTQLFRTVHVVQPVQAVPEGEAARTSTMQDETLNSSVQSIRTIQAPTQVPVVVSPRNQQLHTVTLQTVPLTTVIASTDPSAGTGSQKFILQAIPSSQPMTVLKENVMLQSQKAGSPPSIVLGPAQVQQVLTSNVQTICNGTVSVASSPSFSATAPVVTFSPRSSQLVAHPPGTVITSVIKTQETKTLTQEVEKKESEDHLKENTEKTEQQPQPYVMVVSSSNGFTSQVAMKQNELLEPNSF
ELF4, sequence (Q99607 whole entry): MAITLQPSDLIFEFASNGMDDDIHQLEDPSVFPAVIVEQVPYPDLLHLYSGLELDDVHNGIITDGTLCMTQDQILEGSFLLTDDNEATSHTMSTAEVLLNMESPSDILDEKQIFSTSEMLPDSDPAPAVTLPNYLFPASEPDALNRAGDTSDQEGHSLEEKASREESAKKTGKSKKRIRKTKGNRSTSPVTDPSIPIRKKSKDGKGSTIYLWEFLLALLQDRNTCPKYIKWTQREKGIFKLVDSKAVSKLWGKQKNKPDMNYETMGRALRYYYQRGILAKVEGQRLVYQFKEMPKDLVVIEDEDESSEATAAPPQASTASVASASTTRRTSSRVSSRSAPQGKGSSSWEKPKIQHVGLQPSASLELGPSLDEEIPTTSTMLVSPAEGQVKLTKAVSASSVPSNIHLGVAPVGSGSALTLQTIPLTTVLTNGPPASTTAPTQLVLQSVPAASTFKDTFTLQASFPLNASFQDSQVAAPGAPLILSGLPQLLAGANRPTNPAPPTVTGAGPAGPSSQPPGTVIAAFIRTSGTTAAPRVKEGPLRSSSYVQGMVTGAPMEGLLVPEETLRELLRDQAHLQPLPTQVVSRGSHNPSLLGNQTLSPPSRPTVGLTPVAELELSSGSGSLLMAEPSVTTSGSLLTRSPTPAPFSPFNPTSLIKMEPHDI
ETV1, sequence (P50549 whole entry): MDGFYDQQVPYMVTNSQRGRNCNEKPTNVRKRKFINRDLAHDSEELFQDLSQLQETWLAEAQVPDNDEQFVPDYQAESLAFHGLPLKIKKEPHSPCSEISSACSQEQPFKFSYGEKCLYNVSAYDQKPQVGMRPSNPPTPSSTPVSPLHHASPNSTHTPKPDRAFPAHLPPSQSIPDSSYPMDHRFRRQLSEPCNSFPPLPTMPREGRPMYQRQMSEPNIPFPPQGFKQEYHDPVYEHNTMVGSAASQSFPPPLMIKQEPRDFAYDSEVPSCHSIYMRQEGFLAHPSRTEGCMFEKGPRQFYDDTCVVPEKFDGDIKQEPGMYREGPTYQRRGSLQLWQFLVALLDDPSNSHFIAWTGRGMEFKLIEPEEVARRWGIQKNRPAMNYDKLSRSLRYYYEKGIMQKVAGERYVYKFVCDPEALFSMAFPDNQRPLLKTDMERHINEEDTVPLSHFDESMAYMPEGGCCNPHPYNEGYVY
ETV5, sequence (P41161 whole entry): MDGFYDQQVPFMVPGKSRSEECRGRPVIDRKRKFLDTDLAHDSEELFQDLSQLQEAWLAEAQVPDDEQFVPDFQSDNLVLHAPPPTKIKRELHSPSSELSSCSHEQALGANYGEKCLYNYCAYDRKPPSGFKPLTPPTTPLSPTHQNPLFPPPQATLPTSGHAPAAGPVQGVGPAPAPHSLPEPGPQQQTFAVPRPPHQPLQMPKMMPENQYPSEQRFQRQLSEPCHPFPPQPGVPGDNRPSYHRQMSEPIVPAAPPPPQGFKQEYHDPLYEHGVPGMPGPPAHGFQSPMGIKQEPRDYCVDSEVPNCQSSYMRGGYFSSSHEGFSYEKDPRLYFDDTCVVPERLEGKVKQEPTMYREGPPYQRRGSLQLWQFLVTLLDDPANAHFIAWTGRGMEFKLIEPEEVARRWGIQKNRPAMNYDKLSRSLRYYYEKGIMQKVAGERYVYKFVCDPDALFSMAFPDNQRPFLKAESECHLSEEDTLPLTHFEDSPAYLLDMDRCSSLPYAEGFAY
SPIB, sequence (Q01892 whole entry): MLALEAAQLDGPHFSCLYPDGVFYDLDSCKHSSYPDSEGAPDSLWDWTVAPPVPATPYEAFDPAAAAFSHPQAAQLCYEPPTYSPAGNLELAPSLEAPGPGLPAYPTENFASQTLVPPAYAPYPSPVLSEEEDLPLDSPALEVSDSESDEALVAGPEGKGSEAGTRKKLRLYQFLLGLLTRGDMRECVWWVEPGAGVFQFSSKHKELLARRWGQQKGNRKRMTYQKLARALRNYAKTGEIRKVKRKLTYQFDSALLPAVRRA

Row | Sequence | binding signal [1] | binding signal [2] | binding signal [3] | binding signal [4] | binding signal [5] | binding signal [6] | binding signal [7] | binding signal [8] | binding signal [9] | binding signal [10] | binding signal [11] | binding signal [12] | binding signal [13] | binding signal [14] | binding signal [15] | binding signal [16] | binding signal [17]
1 | CGGTAT | 1.08 fold enrichment (6-mer frequency, TF over GST control) | 1.12 fold enrichment (6-mer frequency, TF over GST control) | 1.01 fold enrichment (6-mer frequency, TF over GST control) | 1.13 fold enrichment (6-mer frequency, TF over GST control) | 1.1 fold enrichment (6-mer frequency, TF over GST control) | 1.08 fold enrichment (6-mer frequency, TF over GST control) | 1.07 fold enrichment (6-mer frequency, TF over GST control) | 1.01 fold enrichment (6-mer frequency, TF over GST control) | 1.08 fold enrichment (6-mer frequency, TF over GST control) | 1.06 fold enrichment (6-mer frequency, TF over GST control) | 1.08 fold enrichment (6-mer frequency, TF over GST control) | 1.06 fold enrichment (6-mer frequency, TF over GST control) | 1.03 fold enrichment (6-mer frequency, TF over GST control) | 1.31 fold enrichment (6-mer frequency, TF over GST control) | 1.09 fold enrichment (6-mer frequency, TF over GST control) |  | 
2 | GTTACA | 1.15 fold enrichment (6-mer frequency, TF over GST control) | 1.1 fold enrichment (6-mer frequency, TF over GST control) | 1.09 fold enrichment (6-mer frequency, TF over GST control) | 1.13 fold enrichment (6-mer frequency, TF over GST control) | 1.14 fold enrichment (6-mer frequency, TF over GST control) | 1.2 fold enrichment (6-mer frequency, TF over GST control) | 1.09 fold enrichment (6-mer frequency, TF over GST control) | 1.24 fold enrichment (6-mer frequency, TF over GST control) | 1.18 fold enrichment (6-mer frequency, TF over GST control) | 1.16 fold enrichment (6-mer frequency, TF over GST control) | 1.14 fold enrichment (6-mer frequency, TF over GST control) | 1.11 fold enrichment (6-mer frequency, TF over GST control) | 1.26 fold enrichment (6-mer frequency, TF over GST control) |  | 1.11 fold enrichment (6-mer frequency, TF over GST control) | 1.11 fold enrichment (6-mer frequency, TF over GST control) | 1.15 fold enrichment (6-mer frequency, TF over GST control)
